Assay outcomes: PubChem BioAssay, The Scripps Research Institute Molecular Screening Center
Shown are actives, neighbours in structure and some others; about 5.7% of the full set was active somewhere.
ssDAF-12 act: activators of S. stercoralis DAF-12 nuclear receptor; activation, % at 6.8 µM; HEK293 ssDAF-12/GRIP1 lit1-tk-luc reporter, luminescence; % of 3 µM dafachronic acid response; 370,000 compounds, 1% hits; AID 652126;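 active means activation above the mean over all tested compounds plus 3 SD, cut at about 0.9% in these data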;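 further: 0% = DMSO-only wells and 100% = 3 µM delta7-dafachronic acid wells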
DAX1 inh-1: NR0B1 (DAX1) inhibition; AID 504766; P51843; 340,000 compounds, 0.99% hits; inhibition, % at 6.75 µM; HEK293 Gal4-DAX1 luciferase reporter, luminescence;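 active means inhibition above the mean over all tested compounds plus 3 SD, cut at about 4.2% in these data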;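 further: 0% = DAX1-transfected cells with DMSO and 100% = empty-vector control cells with DMSO; inhibition shows as a rise in luminescence from relieved DAX1 repression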
Target sequence (P51843 207-470 limits assumed): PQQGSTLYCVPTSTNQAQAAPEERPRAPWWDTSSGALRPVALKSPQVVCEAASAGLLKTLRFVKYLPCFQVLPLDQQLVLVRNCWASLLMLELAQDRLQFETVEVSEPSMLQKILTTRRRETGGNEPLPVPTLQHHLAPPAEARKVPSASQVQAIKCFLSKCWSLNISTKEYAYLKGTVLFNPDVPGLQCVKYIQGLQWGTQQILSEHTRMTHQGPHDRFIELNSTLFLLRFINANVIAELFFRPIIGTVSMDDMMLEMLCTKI
AHR act: activators of human aryl hydrocarbon receptor; 320,000 compounds, 2.5% hits; AHR-responsive luciferase reporter cells, luminescence; activation, % at 5 µM; P35869; in the data active means activation above about 47%;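 further: 0% = vehicle wells and 100% = reference agonist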
hcDAF-12 act: activates DAF-12 receptor from parasite H. contortus; activation, % at 6.8 µM; HEK293 hcDAF-12 lit1-tk-luc reporter, luminescence; 0% DMSO, 100% Δ7-dafachronic acid; AID 652067; 370,000 compounds, 1.4% hits;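 active means activation above the mean of all tested compounds plus 3 SD, cut at about 5.5% in these data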;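 further: 100% = response to 3 µM Δ7-dafachronic acid high control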
DAX1 inh-2: inhibitors of DAX1 repression of SF-1 activated StAR promoter; HEK293T StAR-luciferase reporter, SF-1/DAX-1 repression relief; inhibition, % at 6.8 µM; 370,000 compounds, 1.1% hits;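 active means inhibition above the mean over all tested compounds plus 3 SD, cut at about 3.6% in these data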;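 further: 0% = DAX-1 cells with DMSO and 100% = cells lacking DAX-1 with DMSO; higher inhibition means more luminescence from relief of DAX-1 repression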
hgDAF-12 ag: activates the H. glycines DAF-12 receptor ligand-binding domain | HEK293 GAL4-hgDAF12 UAS-luciferase reporter, agonist luminescence; normalized to butyrate control | activation, % at 6.8 µM | 370,000 compounds, 1.8% hits;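 active means activation above a cutoff set at the mean of all screened compounds plus 3 SD, cut at about 10% in these data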;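 further: 0% = DMSO wells and 100% = sodium butyrate wells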
DAX1 inh confirm: NR0B1 (human) inhibition, confirmation. shares compounds with DAX1 inh-2. HEK293T StAR-promoter luciferase reporter, SF-1/DAX-1 repression. inhibition, % at 6.8 µM. 2,400 compounds, 87% hits. AID 652134;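 active means inhibition above the average of every tested compound plus 3 SD, cut at about 3.8% in these data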;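 further: 0% = DAX-1 cells with DMSO and 100% = no DAX-1 control cells with DMSO; active compounds raise luminescence by relieving repression of the StAR reporter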
Target sequence (P51843 whole entry, looked up): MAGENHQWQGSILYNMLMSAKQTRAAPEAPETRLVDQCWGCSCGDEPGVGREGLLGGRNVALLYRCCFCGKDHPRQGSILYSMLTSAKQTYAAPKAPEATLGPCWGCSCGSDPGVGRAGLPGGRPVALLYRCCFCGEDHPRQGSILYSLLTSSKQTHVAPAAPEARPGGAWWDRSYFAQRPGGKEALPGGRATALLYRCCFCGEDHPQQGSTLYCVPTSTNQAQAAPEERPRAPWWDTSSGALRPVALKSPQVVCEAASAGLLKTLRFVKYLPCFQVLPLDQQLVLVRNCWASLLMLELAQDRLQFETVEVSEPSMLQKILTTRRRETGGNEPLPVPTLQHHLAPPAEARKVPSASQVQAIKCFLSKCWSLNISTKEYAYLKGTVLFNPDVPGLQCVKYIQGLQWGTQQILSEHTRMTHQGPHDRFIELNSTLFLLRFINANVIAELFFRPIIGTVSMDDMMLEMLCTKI
SF1 mutant ctr: counter-screen for DAX1 inhibitors: nonselective inhibitors with SF-1 AF2 mutant | AID 652136 | HEK293 StAR-luciferase, luminescence | shares compounds with DAX1 inh-2 | inhibition, % at 6.8 µM | 2,400 compounds, 78% hits;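 active means inhibition above the mean of all tested compounds plus 3 SD, cut at about 3% in these data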;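 further: 0% = DAX-1 transfected cells with DMSO and 100% = cells without DAX-1 with DMSO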
LXR ag: counter-screen for hcDAF-12 agonists: agonists of human LXR-beta; HEK293 Gal4-LXR tk-luc reporter, luminescence, 24 h; normalized: DMSO 0%, positive control 100%; shares compounds with hcDAF-12 act; 3,400 tested, under 10 active; activation, % at 6.8 µM;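 active means mean percent activation of the reporter above a cutoff set as the average over tested compounds plus their standard deviation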
hcDAF12 conf: confirmation of H. contortus DAF-12 agonists; shares compounds with hcDAF-12 act; HEK293 hcDAF-12 lit1-tk-luc reporter, luminescence; % of Δ7-dafachronic acid response; activation, % at 6.8 µM; 3,400 compounds, 61% hits;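 active means mean activation across triplicate tests above the threshold derived from the earlier primary screen, cut at about 5.5% in these data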;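 further: 0% = DMSO only wells and 100% = 3 µM Δ7-dafachronic acid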
hgDAF12 ag: confirmation of H. glycines DAF-12 agonists; shares compounds with hgDAF-12 ag; HEK293 GAL4-hgDAF12 luciferase reporter, agonist mode; percent of butyrate response; activation, % at 6.8 µM; 3,300 compounds, 80% hits; AID 743050;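 active means mean activation over triplicate wells above the hit cutoff derived from the earlier primary screen, cut at about 11% in these data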;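 further: 0% = DMSO low control and 100% = 2 mM sodium butyrate high control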
LXR ag 2: activates human LXR-beta, counter-screen for DAF-12 agonists. shares compounds with hgDAF-12 ag. HEK293 Gal4-LXR luciferase reporter, 24 h. activation, % at 6.8 µM. 3,300 tested, under 10 active. AID 743051;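 active means mean activation of the triplicate above a set limit carried over from the primary screen, none filed active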
Active calls of the source: *; . = no result given.

SMILES	ssDAF-12 act	DAX1 inh-1	AHR act	hcDAF-12 act	DAX1 inh-2	hgDAF-12 ag	DAX1 inh confirm	SF1 mutant ctr	hgDAF12 ag	LXR ag 2	others
C#CCSc1n[nH]c(=O)n1-c1cccc(C(F)(F)F)c1	-2	0	-2	-2	0	-3	.	.	.	.
CC(=O)Nc1ccc(NC(=O)CN(c2cccc([N+](=O)[O-])c2)S(C)(=O)=O)cc1	-1	-5	2	-2	-4	-3	.	.	.	.
CCOc1ccc(-c2nnc(SCC(=O)N3CCNC3=O)o2)cc1	1	1	5	6.2*	6.2*	14*	12*	5.3*	15*	1
O=C(Nc1ccccc1)Nc1c(F)cccc1F	0	1	3	0	-1	3	.	.	.	.
CC[C@]12C(=O)N(C)C[C@H]([C@@H]3C(=O)N(Cc4ccccc4)C(=O)[C@@H]31)N2C(=O)c1ccc(F)cc1	-1	-1	.	-2	0	0	.	.	.	.
Clc1ccc2nc(-c3ccc4c(c3)OCO4)cn2c1	-1	-1	23	7.5*	3.7*	5	.	.	.	.	LXR ag=1;hcDAF12 conf=7.1*
COc1ccc(S(=O)(=O)NCCc2nnc3ccc(SCC(=O)Nc4nc(C)cs4)nn23)cc1	-1	-1	5	-3	0	1	.	.	.	.
Clc1ccc(-c2ccn[nH]2)cc1	-1	1	7	0	0	5	.	.	.	.
Cc1ccn2c(c1)nc(=S)n2C(=O)c1ccccc1	1	4.5*	27	6.7*	6.5*	15*	8.0*	1	11*	1	LXR ag=1;hcDAF12 conf=12*
NC(=O)CN1CCN(S(=O)(=O)c2ccc(Br)cc2)CC1	-1	-1	3	-2	0	0	.	.	.	.
Cc1ccc2nc(-c3ccc(NC(=O)CCN4C(=O)c5ccccc5C4=O)cc3)sc2c1	0.9*	0	16	8.7*	5.9*	17*	15*	4.5*	21*	1	LXR ag=2;hcDAF12 conf=8.3*
O=C(Nc1ccc2c(c1)OCO2)c1cc(Cl)ccn1	0	2	67*	5	6.5*	16*	12*	5.3*	17*	1
NC(=O)c1ccsc1NC(=O)c1ccc(N2CCCC2=O)cc1	1.0*	-3	10	7.4*	6.7*	25*	14*	9.6*	17*	1	LXR ag=1;hcDAF12 conf=6.9*
CC(=O)Nc1ccc(-c2ccnc3c2CC(C(=O)NCC2CC2)O3)cc1 (stereo not given)	-1	.	.	0	1	-1	.	.	.	.
COc1c(Br)cc(Br)cc1/C=N/NC(=O)c1cccnc1	-1	1	.	0	-1	2	.	.	.	.
COc1ccccc1CNC(=O)CCNS(=O)(=O)/C=C/c1ccc(C)cc1	-1	1	0	-2	0	1	.	.	.	.
O=C(Nc1ccc2c(c1)CCC2)Nc1ccccc1Cl	0	1	1	3	8.8*	14*	9.8*	7.8*	22*	1
Cc1ccsc1C(=O)Nc1ccc2c(c1)OCCO2	-1	-1	0	5	4.6*	21*	14*	7.7*	15*	1
Cn1c(SCC(=O)c2ccc3c(c2)OCCO3)nnc1C(F)(F)F	-1	0	-1	-1	0	-1	.	.	.	.
Cc1ccc2nc(-c3ccc(NC(=S)NC4CC(C)(C)NC(C)(C)C4)cc3)sc2c1	1	4.4*	9	5	7.5*	19*	12*	10*	17*	1
O=C(O)c1ccc(N/N=C/c2cc3ccccc3nc2Cl)cc1	0	4.3*	28	5.6*	5.4*	17*	14*	5.7*	12*	0
O=C(Nc1cccc(Cl)c1)C1CCCN(C2=NS(=O)(=O)c3ccccc32)C1 (stereo not given)	-1	0	.	-1	-2	-2	.	.	.	.
Cc1nn(-c2nnc(NC3CCCCC3)nn2)c(C)c1Br	1.8*	4	33	6.1*	5.2*	18*	13*	8.3*	16*	1
Cc1ccc(F)cc1NC(=O)c1c(-c2ccccc2)noc1C	-2	-1	0	-1	-2	2	.	.	.	.
Cc1cccn2c(=O)c(C=O)c(N3CCCCC3)nc12	-1	2	7	0	0	-2	.	.	.	.
SMILES	ssDAF-12 act	DAX1 inh-1	AHR act	hcDAF-12 act	DAX1 inh-2	hgDAF-12 ag	DAX1 inh confirm	SF1 mutant ctr	hgDAF12 ag	LXR ag 2	others
Cc1cc(Nc2ccc([N+](=O)[O-])cc2)nc2ccccc12	-2	-1	-5	-3	-1	1	.	.	.	.
COc1cc(SC)ccc1C(=O)Nc1ccccn1	1.0*	-3	12	10*	5.0*	19*	9.6*	5.2*	14*	1	LXR ag=2;hcDAF12 conf=7.2*
O=C(CCCc1cccs1)Nc1ccc2c(c1)OCO2	1	6.0*	4	3	5.5*	22*	9.7*	6.7*	14*	1
COc1ccc(S(=O)(=O)NCc2cc(-c3ccccc3Cl)no2)cc1	-1	0	0	-1	0	-3	.	.	.	.
O=C(/C=C/c1ccc(Cl)cc1Cl)Nc1cccc(S(=O)(=O)NC2=NCCC2)c1	0	0	-4	4	5.4*	18*	9.4*	5.0*	14*	1
Cc1ccc(Cc2c(-c3ccc(Br)cc3)nc3cc(C)ccn23)cc1	0	4	.	4	7.5*	14*	3.7*	2	1	0
Nc1[nH]n(-c2ccccc2)c(=O)c1N=Nc1ccc2c(c1)OCCO2	2.1*	-1	24	9.4*	5.0*	15*	13*	6.0*	.	.	LXR ag=2;hcDAF12 conf=12*
Cc1cccc(CN2CCN(C(=O)CCl)CC2)c1	0	-1	-3	-3	-2	1	.	.	.	.
CCCOc1ccc(OCCn2nc(C(=O)O)c3ccccc3c2=O)cc1	-2	0	0	0	-1	1	.	.	.	.
